Hits are enriched below; roughly 2.6% of the tested compounds scored in any of these assays.
PK Bst = alters activity of Bacillus stearothermophilus pyruvate kinase | Potency, µM | purified pyruvate kinase, luminescence ATP production; ribose 5-phosphate activator present at AC10 | AID 361 | 1.2% of 51,000 active; in the data active = potency below about 11 µM; inconclusive = mostly about 12 µM to 25 µM;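 the screen sought inhibitors and activators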;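 also: potency is read from the fitted curve at half-maximal effect; scaled between full activation by ribose 5 phosphate and full inhibition by luteolin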
FLuc inh = firefly luciferase inhibition. P08659. AID 411. Potency, µM (series often up to 57.1 µM), for the others: at the top dose activity change, negative = inhibition, hits mostly inhibitors. purified firefly luciferase, luminescence, 8 min. 2.2% of 72,000 active; also: potency is read from the fitted curve at half-maximal effect; % is scaled to controls: 0 for no effect and ±100 for the full control effect; nearly all actives have a fitted effect of over 40% in size
Target sequence (P08659 whole entry, looked up): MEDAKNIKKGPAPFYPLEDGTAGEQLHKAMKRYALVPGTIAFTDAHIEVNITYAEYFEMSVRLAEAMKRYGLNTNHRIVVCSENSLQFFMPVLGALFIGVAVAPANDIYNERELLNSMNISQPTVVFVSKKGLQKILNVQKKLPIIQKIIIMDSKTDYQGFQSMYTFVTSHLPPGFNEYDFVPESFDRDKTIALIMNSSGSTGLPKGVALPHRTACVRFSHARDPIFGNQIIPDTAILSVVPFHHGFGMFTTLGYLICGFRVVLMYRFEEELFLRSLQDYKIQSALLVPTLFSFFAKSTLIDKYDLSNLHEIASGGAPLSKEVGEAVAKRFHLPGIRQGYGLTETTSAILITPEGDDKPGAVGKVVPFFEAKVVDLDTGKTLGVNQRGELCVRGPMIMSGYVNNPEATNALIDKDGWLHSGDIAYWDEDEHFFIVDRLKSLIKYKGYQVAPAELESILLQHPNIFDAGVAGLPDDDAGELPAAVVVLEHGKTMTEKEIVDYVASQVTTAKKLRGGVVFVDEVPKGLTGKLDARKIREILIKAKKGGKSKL
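Inhibition of light generation by firefly luciferase from ATP and luciferin was profiled with concentration-response curves per sample, ATP held at 10 uM within the enzyme's linear range. Plates were read by luminescence after an 8-minute ambient incubation.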
HBB splice mod = alters splicing of the hemoglobin beta chain | HBB splicing reporter cell assay, activation; EGFP reporter with mutant IVS2-654 intron; response scale: normalised to 500 nM splice-correcting PNA | Potency, µM (series often up to 46.1 µM), for the others: at the highest dose activation, hits mostly activators | 0.06% of 65,000 active; also: potency is read from the fitted curve at half-maximal effect; 0% is about no effect
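Compounds were applied for 2 days to HeLa EGFP-654 cells, 500/well in Optimem with 2% FCS. The reporter's EGFP is disrupted by mis-splicing of beta-globin intron IVS2-654. Readout: summed well GFP fluorescence from 488 nm laser scanning; reference was 500 nM antisense […] 654 PNA.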
Epigenetic mod = derepresses silenced GFP locus in mouse C127i cells | 0.09% of 68,000 active | mouse C127i GFP locus derepression, cytometry, 30 h | Potency, µM (highest dose often 46.1 µM), for the others: at the top dose GFP derepression (activation); also: % of control where 0% means no effect
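Locus derepression in mouse mammary C127i cells whose integrated CMV-GFP reporter is normally silent; GFP expression after 30 h compound treatment was quantified by counting fluorescent cells.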
* hit, by the source's call; i = inactive; ? = inconclusive; . = no result given; [ ] = dose if it differs, or a comment. Unless noted, calls follow the shape of the dose curve; as a rule, active = well fitted curve in the direction sought with a large enough effect; inconclusive = small, poorly fitted or top-dose-only effect, or another doubt; inactive = no such curve, though single readings can be large; an effect the other way counts as inactive or inconclusive.

SMILES	PK Bst	FLuc inh	HBB splice mod	Epigenetic mod
Cc1ccc(C(=O)Nc2ccc3c(c2)ncn3C)cc1	.	25.1µM*	-0.9%	-2.7%
Fc1ccc2nc3[nH]c4ccccc4c3nc2c1	3.68*	6.31µM*	3.6%[0.369 µM]	0.0%
O=C(Nc1ccc(NC(=O)C2CCCCC2)cn1)c1ccco1	i	5.01µM*	.	-1.7%
CC1=C(C(=O)Nc2cccnc2)C(c2cccnc2)n2nc(-c3cccs3)nc2N1 (stereo unspecified)	>57	-2.7%	-2.4%	3.4%
COc1cccc(CNc2ccc(Br)cn2)c1O	i	5.01µM*	.	-3.7%[20.6 µM]
c1ccc(-c2cnc(-c3cccnc3)o2)cc1	.	-21.7%	0.0%[9.22 µM]	0.0%
CC1C(O)=C(c2nc3ccccc3[nH]2)C(=N)N1c1ccccc1 (stereo unspecified)	.	25.1µM*	4.7%	2.6%
O[C@H](C[C@@H]1CCCCN1)c1ccc2c(c1)oc1ccccc12	.	0.9%[11.4 µM]	2.4%[9.22 µM]	1.26µM*
N[C@@H](Cn1cc(I)c(=O)n(Cc2ccc(C(=O)O)cc2)c1=O)C(=O)O	.	3.4%	.	-1.4%
CCOC(=O)C1=C(C)NC(C)=C(C(=O)OC)[C@H]1c1cccc(Cl)c1Cl	.	0.1%	-0.8%	1.1%
c1c2c(cc3sc(N4CCOCC4)nc13)OCO2	i	15.8µM*	0.0%	-1.2%
O=NC1=C(c2c(O)[nH]c3ccccc23)CCCC1	.	2.2%	-0.2%[9.22 µM]	0.0%
Cn1cccc1C(=O)N1CCC2(CC1)CCN(c1ccccc1)CC2	.	-0.6%[11.4 µM]	1.0%	0.0%[9.22 µM]
Oc1ccccc1OCc1nc2ccccc2s1	.	20µM*	1.8%[0.0738 µM]	0.0%
Cc1csc(NC(=O)Nc2cccc(Cl)c2)n1	.	7.94µM*	2.6%	3.2%
Cc1ccc(O)c(-c2cc(-c3ccccc3C)[nH]n2)c1	.	-3.5%	1.2%	-2.7%
NC(=S)NCCC[C@@H](N)C(=O)O	.	-4.7%	-1.1%	-0.1%
COc1ccc(NC(=O)N2CC[C@@]3(CCCN(C(=O)c4cccn4C)C3)C2)cc1	.	0.7%[11.4 µM]	-1.7%	-2.2%[9.22 µM]
CC(=O)O[C@@H]1CC[C@]2(C)[C@H]3CC[C@]4(C)[C@H](C[C@H]5CCCC[C@@]54C(C)=O)[C@@H]3CC(=O)[C@@]2(O)C1	.	1.7%[11.4 µM]	.	-4.7%[9.22 µM]
CC[C@]1(O)C[C@H]2CN(CCc3c([nH]c4ccccc34)[C@](C(=O)OC)(c3cc4c(cc3OC)N(C=O)[C@H]3[C@@](O)(C(=O)OC)[C@H](OC(C)=O)[C@@]5(CC)C=CCN6CC[C@]43[C@H]65)C2)C1	.	-0.1%	0.4%	1.6%
Cc1ccc(C2Nc3ccccc3-c3nc4ccccc4n32)o1 (stereo unspecified)	.	12.6µM*	-0.9%	10.5%
CCOc1ccc2nc(NC(=O)c3ccoc3C)sc2c1	.	1.58µM*	-0.9%[0.0738 µM]	1.5%
Cc1ccc(N2CC(C(=O)Nc3ccccn3)CC2=O)cc1 (stereo unspecified)	>57	0.6%	0.3%	-1.3%
CC(C)N(CC(=O)O)CC(=O)O	.	1.7%[11.4 µM]	3.7%[9.22 µM]	2.2%[9.22 µM]
c1ccc(Nc2nc(-c3cccnc3)cs2)nc1	?	3.98µM*	1.9%	1.2%
SMILES	PK Bst	FLuc inh	HBB splice mod	Epigenetic mod
Cc1ccc2nc(Nc3ncc4c(n3)CCCC4=O)nc(C)c2c1	>57	4.0%	1.3%	-2.6%
O=C(c1cc2ccccc2oc1=O)N1CCN(c2ccc(N3CCOCC3)nn2)CC1	.	15.8µM*	1.2%	-2.3%
N[C@@H](CC(=O)O)C(=O)O	.	-1.4%	.	0.0%
c1ccc2c(-n3ccnc3)nc(-c3ccoc3)nc2c1	.	-0.4%[2.29 µM]	1.1%	-0.6%[9.22 µM]
COc1ccc2c(c1OC)C(=O)NC(C)=C(C(=O)OC(C)(C)C)C2O (stereo unspecified)	>57	-1.0%	2.5%	1.7%
O=C(CN1CCCCCC1)OCCN=C1NS(=O)(=O)c2ccccc21	>57	-0.8%	4.0%	-1.1%
O=C(Nc1ccc(NC(=O)C2CC2)nc1)c1ccncc1	>57	3.0%	.	-2.9%
C[C@@H](NCc1cc(Br)cc2[nH]c(=O)c(=O)[nH]c12)P(=O)(O)O	.	1.2%	.	1.9%
O=C(Nc1ccc(NC(=O)c2ccco2)nc1)c1ccccn1	.	10µM*	-0.9%	-1.2%
O=C1CC2(CCCC2)CC(=O)N1CCCCNC[C@H]1COc2ccccc2O1	.	2.8%	.	-1.9%
c1ccc(OCCSc2nnnn2-c2ccccc2)cc1	.	?	-0.1%[57.5 µM]	1.6%
Cc1cc(C(=O)Nc2ccc3c(c2)OCCO3)c(C)o1	i	15.8µM*	-1.1%	-1.6%
O=c1c(-c2ccc(F)cc2)nc2cnc(N3CCNCC3)nc2n1C1CC1	.	-0.5%[11.4 µM]	0.6%	-2.7%[9.22 µM]
CCOc1ccc(-c2cc(CCCC(=O)NCc3cccnc3)no2)cc1	.	12.6µM*	-1.0%	-1.6%
CCOc1ccc2nc(NC(=O)C(CC)Sc3nc(C)cc(=O)[nH]3)sc2c1 (stereo unspecified)	.	?	4.5%	0.0%
CCc1ccc(-c2nc(-c3ccncc3)no2)cc1	.	5.01µM*	0.6%[0.0738 µM]	-1.5%
COc1ccc(C(=O)N=c2nc3ccccn3s2)cc1	0.678*	0.501µM*	0.5%[57.5 µM]	1.6%
CCCC(=O)Nc1ccc(-c2nc3cc(C)ccc3o2)cc1	5.34*	3.98µM*	-2.3%	1.6%
COc1ncc2nc(-c3ccccc3)c(=O)n(CCC#N)c2n1	.	-5.2%[11.4 µM]	0.5%	2.4%[9.22 µM]
CC(C)C(=O)Nc1ccc(NC(=O)c2ccccn2)cn1	i	12.6µM*	-3.5%	-2.5%
CC1CCC2C(=O)N3C(CCC(C)C3c3ccc(-c4ccco4)cc3)C(=O)N2C1c1ccc(-c2ccco2)cc1 (stereo unspecified)	.	.	2.5%[9.22 µM]	.
O=C(Nc1ccccc1)N1CCCC2(CCN(C(=O)c3cccc(F)c3)CC2)C1	.	-0.1%[11.4 µM]	1.7%	0.1%[9.22 µM]
CCOCC(=O)Nc1nc2ccc(OC)cc2s1	.	?	2.9%	9.0%
COC(=O)NC(c1cccc(C)c1)[C@]1(C(C)=O)CCOC1=O (stereo partly specified)	.	.	1.4%[9.22 µM]	.
COc1ccc(C(=O)/C=C/Nc2cccc(C)n2)cc1OC	0.632*	10µM*	.	-2.6%[20.6 µM]
SMILES	PK Bst	FLuc inh	HBB splice mod	Epigenetic mod
O=C(CSc1nc2ccccc2[nH]1)Nc1ccc2c(c1)OCCO2	.	25.1µM*	0.0%[57.5 µM]	0.0%
CC(C)[C@@H](C)/C=C\[C@@H](C)[C@@H]1CC[C@H]2C3=CC=C4C[C@@H](O)CC[C@]4(C)[C@H]3CC[C@]21C	.	1.3%[11.4 µM]	-0.4%[9.22 µM]	-1.2%[9.22 µM]
Cc1cccc(/N=C/c2c(O)[nH]c3ccccc23)n1	.	3.98µM*	-0.4%	7.0%
COc1cc2ccccc2cc1C(=O)Nc1ccc(N2CCN(C)CC2)cc1	11.2*	10µM*	0.5%[57.5 µM]	0.0%
CN1CCN(C(=O)c2cc(-c3ccccc3)on2)CC1	>57	-11.6%	-0.7%	-2.9%
Cc1oc(-c2nc3ccccc3n2C)cc1C(=O)c1ccccc1	3.41*	2.51µM*	-0.7%	-1.7%
Nc1nc(N)c2nc(CNc3ccc(C(=O)N[C@H](CCC(=O)O)C(=O)O)cc3)cnc2n1	.	-0.2%	0.9%	2.2%
CCCn1cnc2cc(NCc3cccc(OC)c3O)ccc21	.	15.8µM*	-0.9%[1.84 µM]	-4.6%
Cc1cc(C)nc(Nc2ccc(N3CCOCC3)cc2)n1	.	-29.5%	4.8%	0.0%
COc1cccc(-c2nc3ccc(O)cc3c(=O)o2)c1	11.2*	?	-1.4%	5.4%
CCOC(=O)c1cnc(SCC(=O)N2CCN(c3ccccc3)CC2)nc1N	>57	-0.1%	1.3%	-1.7%
COc1cc(C2=NOC(C(=O)N3CCCc4ccccc43)C2)cc(OC)c1OC (stereo unspecified)	.	0.0%	3.3%	0.2%
Cc1ncoc1C(=O)Nc1ccc2c(c1)OCCO2	.	20µM*	3.8%[1.84 µM]	2.0%
C=CCNC(=O)c1ccc(Cl)cc1Cl	7.33*	0.3%	0.0%	2.9%
